Assay outcomes from PubChem.
Sampled rows, rich in hits. Any-hit rate of the full collection: about 3.7%.
Nrf2 block: Nrf2 qHTS screen for inhibitors | A549 ARE-Fluc reporter, luciferase luminescence, 18-24 h | Potency, µM (doses to about 46 µM), without a hit: at the top dose activity change, negative = inhibition, most hits filed as inhibitors | 2.1% of 360,000 active | AID 504444, 2011; note: potency is the fitted concentration of half-maximal effect; % is set by controls: 0 for no effect and ±100 for the full control effect; nearly all actives have a fitted effect of over 60% in size
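Reporter: ARE-Fluc in A549. Exposure: 18-24 h, 37 °C, 5% CO2, 5% FBS OPTI-MEM. Readouts: fluorescent cytotoxicity (CellTiter-Fluor), then luminescent Nrf2 signal after BugLite.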
A549 viability: Nrf2 qHTS screen for inhibitors: counterscreen for cytotoxicity. A549 ARE-Fluc cells, CellTiter-Fluor viability, 18-24 h. Potency, µM (titrated, usually from 46 µM), without a hit: top-dose activity change, negative = cytotoxicity, usual class: inhibitors. 0.16% of 390,000 active. AID 504648, 2011; note: potency is the fitted concentration of half-maximal effect; % is set by controls: 0 for no effect and ±100 for the full control effect
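A549 ARE-Fluc cells in 5% FBS OPTI-MEM, 5000 cells/well, rested 2 h then exposed to compounds in concentration-response for 18-24 h at 37 °C. Viability by CellTiter-Fluor fluorescence (Ex 405/Em 525) after 30 min; luciferase luminescence (BugLite, 15 min, RT) read afterwards.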
TCR activator: Activators of T cell receptors: qHTS campaign | 330,000 tested, under 10 active | AID 504894, 2011 | primary human leukocytes, anti-CD3, IL-2 HTRF, 48 h | Potency, µM (highest dose often 9.22 µM), for inactives: at the highest dose activation of IL-2 secretion, actives largely listed as activators; note: % of control where 0% means no effect
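Primary human leukocytes were stimulated with a-CD3 beads plus compounds for 48 hr without co-stimulation; secreted IL-2 was quantified by HTRF using a-IL-2-K (europium cryptate) and a-IL-2-d2, excited at 320nm with acceptor emission read at 665nm.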
ClpP mod: qHTS Assay for Activators of ClpP | ATP-dependent Clp protease proteolytic subunit (Bacillus subtilis (strain 168)), P80244 | purified B. subtilis ClpP, FRET peptide cleavage, 20 min | 1.9% of 340,000 active | AID 651965, 2013 | Potency, µM (series often up to 57.5 µM), for the others: at the highest dose activity change, negative = active; active = well fitted falling curve with a large enough effect; inconclusive = small, poorly fitted or top-dose-only effect; inactive = no such curve, though single readings can be large or run the other way; note: potency is the fitted concentration of half-maximal effect; the source files actives as falling curves though it sought activators and does not explain the sign; nearly all actives have a fitted effect of over 65% in size
Target sequence (P80244 whole entry, looked up): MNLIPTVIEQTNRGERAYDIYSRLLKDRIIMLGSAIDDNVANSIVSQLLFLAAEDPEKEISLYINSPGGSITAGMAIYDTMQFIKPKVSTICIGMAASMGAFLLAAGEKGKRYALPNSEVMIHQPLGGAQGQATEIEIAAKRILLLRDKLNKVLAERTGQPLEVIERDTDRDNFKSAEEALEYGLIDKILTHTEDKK
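ClpP 10 microg/mL final, pH 8 Tris/KCl buffer with BSA, glycerol, Tween-20; compound pinned in; FRET-FV substrate; RT 20 min; Ex320/Em430; ΔFRET vs ADEP 5.8 microM, DMSO, no enzyme.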
miR-21 reporter: qHTS Assay for Modulators of miRNAs and/orActivators of miR-21; HeLa miR-21 FLuc reporter, luciferase, 48 h; 340,000 tested, under 10 active; Potency, µM (highest dose often 38.3 µM), for the others: top-dose activity change, positive = activation, most hits filed as activators;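 note: % of control where 0% means no effect; miR-21 action dims this reporter so a rising signal means less miR-21 action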
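HeLa cells stably expressing CMV-driven firefly luciferase with a downstream miR-21 binding sequence, endogenously expressing miR-21, were treated with titrations (up to about 40uM final) for 48 hours at 37 degree Celsius. Luciferase luminescence was read after lysis.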
Nrf2 activator: qHTS of Nrf2 Activators; Potency, µM (series often up to 46.1 µM), inactives show top-dose activation, hits mostly activators; AREc32 ARE-luciferase reporter (MCF7-derived line), luminescence, 24 h; 0.31% of 410,000 active; note: potency is the fitted concentration of half-maximal effect; % of control where 0% means no effect; nearly all actives have a fitted effect of over 65% in size
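AREc32 cells carrying an ARE-driven firefly luciferase reporter were seeded at 1000 cells/well in OPTI-MEM with 5% FBS, then exposed to compound for 24 hr at 37 deg C. Luminescence was read with Steady-Glo after 30 min at RT.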
Numbers without * were called inactive; ? = inconclusive; . = no result shown; [ ] = remark or other dose. Unless noted, calls come from the whole dose curve; as a rule, active = well fitted curve in the direction sought with a large enough effect; inconclusive = small, poorly fitted or top-dose-only effect, or another doubt; inactive = no such curve, though single readings can be large; an effect the other way counts as inactive or inconclusive.

SMILES	Nrf2 block	A549 viability	TCR activator	ClpP mod	miR-21 reporter	Nrf2 activator
c1coc(CNc2ncnc3c2oc2ccccc23)c1	?	-3%	-1%	2%	-4%	1.6µM*
CC(=O)N1c2ccc(S(=O)(=O)N3CCC(C(=O)Nc4ccc(F)cc4)CC3)cc2CC1C (configuration not stated)	?	-11%	-16%	1%	15%	0%
O=C(Nc1ccc2nc(SCC(=O)N3CCCC3)sc2c1)c1ccccc1F	?	-8%	.	-2%	-1%	1%
Cc1cc(O)c(C(=O)/C=C/c2ccccc2O)c(=O)o1	1%	-10%	-2%	0%	-8%	15%
C[C@H](CO)N1C[C@H](C)[C@@H](CN(C)S(=O)(=O)c2cccs2)OCc2cnnn2CCCC1=O	.	.	.	-1%	.	-1%
Cc1cccc(-n2ncc3c(NCc4cccnc4)ncnc32)c1	?	-9%	0%	5%	-25%	4%
COc1cc(Cn2c3ccc(NC(=S)NCc4ccc(C)cc4)cc3c(=O)n2C)ccc1F	.	.	.	4%	.	3%
CC(=O)N1CCCc2cc(S(=O)(=O)N3CCCC(C(=O)N4CCN(c5cc(C)ccc5C)CC4)C3)ccc21 (configuration not stated)	7.3µM*	-10%	1%	0%	?	-1%
NC(=O)C1CCN(C(=O)COc2ccc(S(=O)(=O)NC3CCCC3)cc2)CC1	2%	0%	4%	.	-1%	0%
CCN1CCN(c2cc3c(cc2F)c(=O)c(S(=O)(=O)c2ccccc2)cn3C)CC1	3%	-9%	4%	4%	-3%	0%
O=c1[nH]c2cc3c(cc2cc1C(c1nnnn1CC1CCCO1)N1CCCCCC1)OCCO3 (configuration not stated)	7%	7%	-1%	32µM*	-1%	0%
O=C(CNC(=O)c1ccc(Cl)cc1)OC(C(=O)Nc1cc(C(F)(F)F)ccc1Cl)c1ccccc1 (configuration not stated)	4%	?	.	.	.	.
COc1cccc(N(C(=O)Cn2nnc3ccccc32)C(C(=O)NCc2ccco2)c2cccnc2)c1 (configuration not stated)	.	1%	-2%	35µM*	-3%	3%
N#Cc1c(N)oc(-c2ccco2)c1-c1ccco1	-4%	-7%	-10%	25µM*	1%	?
c1ccc(C(c2ccccc2)N2CCN(C(c3ccccn3)c3nnnn3C3CCCC3)CC2)cc1 (configuration not stated)	2%	-14%	-4%	22µM*	1%	0%
COc1cc(CNc2ncnc3c2[nH]c2ccc(C)cc23)cc(OC)c1	15µM*	-20%	-2%	4%	16%	7%
N#CC(Sc1ccccn1)c1ccc(Cl)cc1 (configuration not stated)	13µM*	0%	4%	.	1%	19%
CCOC(=O)c1cc2cc(OC)ccc2nc1C	-13%	5%	2%[46.1 µM]	32µM*	-29%	2%
O=C(CN1C2CCCC1CC(NC(=O)C1CCCCC1)C2)Nc1ccccc1C(F)(F)F (configuration not stated)	23µM*	-8%	-1%	.	0%	3%
COc1cc(NS(=O)(=O)c2ccc(C)cc2)c2c(c1N)C(=O)c1ccccc1C2=O	.	.	.	2%	.	0%
O=C(O)c1nn(-c2ccccc2)nc1-c1nn(-c2ccccc2)nc1C(=O)O	4%	-9%	11%	25µM*	1%	0%
O=[N+]([O-])c1ccc(S(=O)(=O)NCC(c2cccnc2)N2CCc3ccccc32)cc1 (configuration not stated)	3%	0%	-10%	-1%	.	0%
O=C1C2C3C=CC(C3)C2C(=O)N1c1ccc(Cc2ccncc2)cc1 (configuration not stated)	?	-19%	-4%	-2%	3%	2%
O=C(O)c1ccc(N=Cc2nc(-c3ccco3)oc2O)cc1	-15%	-3%	0%	-5%	0%	0%
Cc1ccc(NC(=S)NC2CCSc3ccccc32)cc1C (configuration not stated)	23µM*	-22%	-3%	-3%	2%	0%
SMILES	Nrf2 block	A549 viability	TCR activator	ClpP mod	miR-21 reporter	Nrf2 activator
c1ccc(-c2cc(N3CCOCC3)nc3ccccc23)cc1	?	-6%	2%	28µM*	-16%	5%
COC(=O)CSc1ncc2c(n1)-c1ccccc1N(Cc1ccccc1C)S2(=O)=O	?	12%	.	-21%	-4%	0%
CCc1ccc(S(=O)(=O)/N=C2\C=C(Nc3ccc(O)cc3)C(=O)c3ccccc32)cc1	8.2µM*	12µM*	4%	.	?	-2%
COc1ccc(C2Nc3ccccc3C(=O)N2Cc2ccco2)cc1COc1ccccc1 (configuration not stated)	-14%	-3%	.	.	.	.
CCN1CCN(C(=O)c2ccc(Cn3c(=O)[nH]c4cc(OC)c(OC)cc4c3=O)cc2)CC1	6%	11%	0%	16µM*	0%	0%
CCOC(=O)CN(C(=O)CN1CCC(n2nnc3cc(C)ccc32)CC1)c1ccccc1	12%	8%	5%	0%	1%	-1%
CC(=O)N1CCc2c(sc3c2c(=O)n(Cc2ccccc2)c(=O)n3Cc2cccc(Cl)c2)C1	21µM*	-21%	.	-5%	-3%	-1%
COc1ccc(CCNC(=O)c2nc(SCc3ccccc3F)ncc2Cl)cc1OC	16µM*	-12%	.	-4%	?	0%
COc1ccccc1N1C(=O)C(Cl)=C(Nc2ccccc2O)C1=O	12%	1%	-7%	.	0%	13µM*
COc1ccc(C(=O)NNC(=O)C(=O)Nc2ccc(C)cc2)cc1	-10%	-1%	0%	.	-9%	3%
O=C(NCCCOc1cccc(CN2CCCCC2)c1)c1ccc(Cl)c(Cl)c1	-1%	?	-2%[46.1 µM]	16µM*	-7%	6%
COc1ccc(N2C(=NC(=O)C3CC3)SC3CS(=O)(=O)CC32)cc1Cl (configuration not stated)	-12%	-7%	-3%	0%	-1%	0%
Cc1ccc(N2C(=O)C(Cl)=C(N3CCCCCC3)C2=O)c(C)c1	23µM*	?	-1%	-1%	-3%	-1%
NC(=S)NN=Cc1nccc2ccccc12	?	?	8%	.	.	20%
Cc1ccc(C2CC(C(F)(F)F)n3nc(C(=O)NCc4c(C)nn(C)c4C)c(Cl)c3N2)cc1 (configuration not stated)	12µM*	-29%	-1%	2%	?	6%
